According to PubChem BioAssay AID2275 (Broad Institute, 2010):
About 190 (0.63%) of roughly 30,000 compounds were called active. Rule as the data show it: active = viability loss activity score above about 50%; inconclusive = no clear call, values can overlap the other calls; inactive = below about 35%. The full list was thinned out, with actives kept by preference.

Test: BJeLR cell viability loss, primary screen, luminescence, CellTiterGlo ATP (AID 2275);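 also: higher score means fewer live cells and less ATP luminescence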
Details: BJeLR fibroblasts viability, 48 h, stronger effect = higher value, HRASV12, hTERT and SV40 LT/ST transformed, concentration not given here
In the case of O=C(O)c1ccc(CNCCc2ccccc2)s1, the viability loss activity score is reported as 0.164% (inactive).
In the case of Cc1nnn(C23CC4CC(CC(CC(=O)Nc5ccc(Cl)cc5)(C4)C2)C3)n1, the viability loss activity score is reported as -2.2% (inactive).
In the case of COc1cc2c(c(OC)c1)C(c1ccccc1OC)CC(=O)N2 (centres undefined), the viability loss activity score is reported as 0.526% (inactive).
With CCCCS(=O)CSc1nc(-c2ccc(OC)cc2)cc(-c2ccccc2)c1C#N (centres undefined) the viability loss activity score was -8.8% (inactive).
With C[C@@H]1CN([C@H](C)CO)C(=O)c2cc(NS(C)(=O)=O)ccc2O[C@H]1CN(C)C(=O)Nc1cccc2ccccc12 the viability loss activity score was -0.115% (inactive).
In the case of Cc1ccc(OCC(=O)Nc2ccc(-c3nn4c(C)nnc4s3)cc2)cc1, the viability loss activity score is reported as -1.91% (inactive).
With CCN(C(=O)c1coc(=O)c2ccccc12)c1cccc(C(F)(F)F)c1 the viability loss activity score was 0.65% (inactive).
In the case of O=C(NCCc1ccccc1)c1ccc(NC2=NC3CS(=O)(=O)CC3S2)cc1 (centres undefined), the viability loss activity score is reported as 2.13% (inactive).
With COCCn1cc(C(=O)NC2CCCCCC2)c2c3ccccc3n(C)c2c1=O the viability loss activity score was 2.88% (inactive).
With C/C=C(/C)C(=O)O[C@H]1CC(C)(C)C[C@H]2C3=CCC4[C@@]5(C)CC[C@H](O[C@@H]6O[C@H](C(=O)O)[C@@H](O[C@@H]7O[C@H](CO)[C@H](O)[C@H](O)[C@H]7O[C@@H]7O[C@H](CO)[C@@H](O)[C@H](O)[C@H]7O)[C@H](O)[C@H]6O[C@@H]6O[C@@H](C)[C@H](O)[C@@H](O)[C@H]6O)C(C)(C)C5CC[C@@]4(C)[C@]3(C)[C@@H](OC(C)=O)[C@@H](O)[C@@]12COC(C)=O (some centres undefined) the viability loss activity score was 72.5% (active).
For CC1(C)Cc2c(cnn2-c2ccc(F)cc2)-c2nc3ccccc3nc21, the viability loss activity score was -0.68% (inactive).
In the case of COC(=O)C1=C(N)Oc2cc(C)oc(=O)c2C1c1cccnc1 (centres undefined), the viability loss activity score is reported as -1.16% (inactive).
In the case of Cc1ccccc1NC(=O)Nc1ccccc1N1CCCCC1, the viability loss activity score is reported as 1.43% (inactive).
For C[C@@H]1CN([C@@H](C)CO)C(=O)c2cccc(NC(=O)Nc3ccc(C(F)(F)F)cc3)c2O[C@@H]1CN(C)S(=O)(=O)c1ccc(F)cc1, the viability loss activity score was -0.826% (inactive).
In the case of N=c1n(CC(=O)c2ccc(Cl)c(Cl)c2)c2ccccc2n1Cc1ccccc1, the viability loss activity score is reported as 0.84% (inactive).
In the case of O=C(O)C1=NN(c2ccccc2)C(=O)/C1=C/c1cccs1, the viability loss activity score is reported as 5.24% (inactive).
In the case of O=C(NCCc1ccccc1)c1nnc(Cc2ccc(F)cc2)o1, the viability loss activity score is reported as -0.807% (inactive).
In the case of Cc1ccc(CCNC(=O)C2(NS(=O)(=O)c3cccc4cccnc34)CCCCC2)cc1, the viability loss activity score is reported as 2.11% (inactive).
For Cc1c(C(=O)OC2CCCC2)[nH]c2c1C(=O)CCC2, the viability loss activity score was -0.399% (inactive).
With COc1ccc(S(=O)(=O)NCCN2CCOCC2)cc1-c1nnc2c3ccccc3c(C)nn12 the viability loss activity score was 13.3% (inactive).
With Nn1c(C(=O)N2CCCC2)nc2ccccc2c1=O the viability loss activity score was -0.611% (inactive).
With CCC1=Nc2cc(C(=O)NCCCN3CCOCC3)ccc2Sc2ccc(Br)cc21 the viability loss activity score was 7.81% (inactive).
With Cc1ccc(S(=O)(=O)c2no[n+]([O-])c2S(=O)(=O)c2ccc(C)cc2)cc1 the viability loss activity score was 62% (active).
With CCOC(=O)c1c(C)n(C)c2ccccc12 the viability loss activity score was 1.79% (inactive).
For O=C1c2ccccc2C(=O)N1CCCC(=O)n1ccc2ccccc21, the viability loss activity score was -4.38% (inactive).
With CC(=O)Oc1ccc(N(C(C)=O)S(=O)(=O)c2ccc(Cl)cc2)cc1 the viability loss activity score was -1.22% (inactive).
In the case of Cc1ccccc1C(=O)Nc1ccc(NC(=O)c2ccc(C(C)(C)C)cc2)cc1, the viability loss activity score is reported as -4.36% (inactive).
For Cc1ccc(S(=O)(=O)N(C)C[C@@H]2Oc3ccc(NS(=O)(=O)c4cccs4)cc3C(=O)N([C@@H](C)CO)C[C@H]2C)cc1, the viability loss activity score was -3.75% (inactive).
In the case of Cc1cccc(C(=O)Nc2ccc(NC(=O)c3ccco3)cc2)c1, the viability loss activity score is reported as 0.303% (inactive).
With O=C(CC(O)(c1ccccc1)C(F)(F)F)c1ccccc1 (centres undefined) the viability loss activity score was -2.63% (inactive).
For Cc1cccc[n+]1C/C=C\c1ccccc1, the viability loss activity score was 13.2% (inactive).
In the case of CCC(Sc1nc2ccsc2c(=O)n1Cc1ccccn1)C(=O)Nc1cccc(OC)c1 (centres undefined), the viability loss activity score is reported as -2.12% (inactive).
With CC(c1ccccc1)N1C(=O)c2ccccc2C1Nc1ccc(F)cc1 (centres undefined) the viability loss activity score was -2.92% (inactive).
With O=C(Nc1ccccc1C(=O)O)c1ccc(CN2CCOCC2)cc1 the viability loss activity score was 8.6% (inactive).
In the case of COc1ccc(-c2coc3c(C)c4oc(=O)c5cc(OC)ccc5c4cc23)cc1, the viability loss activity score is reported as -3.61% (inactive).
For CCOc1cc(-c2cc(C)c3c(ccc4ccccc43)n2)ccc1O, the viability loss activity score was -1.76% (inactive).
For CC1=C(C(=O)Nc2ccccc2Br)C2(CCCCC2)OC1=O, the viability loss activity score was -3.85% (inactive).
With CCCN(CCC)Cc1c(O)ccc2c(=O)c(-c3ccccc3)coc12 the viability loss activity score was 3.33% (inactive).
In the case of Cc1cc(Nc2ccc(Cl)cc2)c2ccccc2n1, the viability loss activity score is reported as 12.6% (inactive).
For CCCCn1c(-c2ccc(Br)cc2)nc2ccccc21, the viability loss activity score was -1.15% (inactive).
For C=C1SC(Nc2ccc(C)cc2)=NC1(C)C, the viability loss activity score was 0.0102% (inactive).
With Cc1cc(C)n(-c2ccc(-n3cccc3/C=C(/C#N)S(=O)(=O)c3ccccc3)cc2)n1 the viability loss activity score was 1.25% (inactive).
In the case of CCOC(=O)C1CCN(S(=O)(=O)c2ccc(N3C(=O)CC4(CCCC4)C3=O)c(Cl)c2)CC1, the viability loss activity score is reported as 1.47% (inactive).
With COCC(=O)NCc1nn(-c2ccccc2)nc1C the viability loss activity score was 1.49% (inactive).
With O=C(CSc1ccc(Cl)cc1)N1CCc2ccccc21 the viability loss activity score was 8.93% (inactive).
In the case of O=C(NCCCN1CCCC1)c1cc(-c2ccncc2)nc2ccccc12, the viability loss activity score is reported as 3.5% (inactive).
For CNC(=O)NC(=O)CSc1ncnc2sc(-c3ccccc3)cc12, the viability loss activity score was 7.62% (inactive).
In the case of CCCC(=O)N1CCC(c2c[nH]c3ccccc23)(c2c[nH]c3ccccc23)CC1, the viability loss activity score is reported as 5.31% (inactive).
For CC1CCCCN1C(=O)CSc1nc(-c2ccccc2)cc(C(F)(F)F)n1 (centres undefined), the viability loss activity score was -1.5% (inactive).
With O=C1CSC(c2ccc(Cl)cc2)N1Nc1nc(Nc2ccccc2)nc(N2CCCCC2)n1 (centres undefined) the viability loss activity score was -7.31% (inactive).
In the case of CC(=O)N(c1nc(-c2cc3ccccc3oc2=O)cs1)c1cccc(C)c1C, the viability loss activity score is reported as 5.58% (inactive).
With Cc1ccc2oc(=O)c3cc(C(=O)NC4CCCC4)sc3c2c1 the viability loss activity score was 4.55% (inactive).
In the case of CC(C)(C)NC(=S)N1CCn2cccc2C1c1ccccc1F (centres undefined), the viability loss activity score is reported as -3.87% (inactive).
In the case of Cc1ccc(S(=O)(=O)N2CCCC2)cc1-c1nnc2c3ccccc3c(C)nn12, the viability loss activity score is reported as 2.21% (inactive).
